# From PubChem BioAssay (EPA / NIEHS)
# Active and inactive are the calls of the source. How the source made its calls: active means hit-call score of the fitted dose curve at least 0.9, where 1 is the maximum; inactive means score below 0.9.
# Tests used:
# Conditions in all cases: mRNA level, 48 h; actives raise or lower the signal
# [1] = read-out: Lipoprotein lipase (LPL), LPL (gene 4023); experiment: LTEA_HepaRG_LPL: Life Technologies and Expression Analysis (LTEA) Assay for Lipoprotein lipase (LPL) using HepaRG (AID 2283515)
# In short: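 Differentiated human HepaRG cells in serum-free induction medium were exposed in duplicate for 48 h to eight half-log concentrations (top 100 uM) in 0.5% DMSO. LPL mRNA was quantified by TaqMan qRT-PCR, normalized to ACTB, GAPDH and POLR2A.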
# [2] = read-out: MicroRNA 122 (MIR122), gene 406906; experiment: LTEA_HepaRG_MIR122: Life Technologies and Expression Analysis (LTEA) Assay for MicroRNA 122 (MIR122) using HepaRG (AID 2283516); further: the transcript read is the microRNA miR-122
# In short: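 HepaRG plated 48 h, switched to serum-free induction medium, then treated in duplicate for 48 h (100 uM top, half-log steps, 0.5% DMSO vehicle). RNA isolated, qRT-PCR performed, concentration-response fitted both directions relative to DMSO.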
# [3] = read-out: matrix metalloproteinase-10 (MMP10), MMP10 (gene 4319); experiment: LTEA_HepaRG_MMP10: Life Technologies and Expression Analysis (LTEA) Assay for matrix metalloproteinase-10 (MMP10) using HepaRG (AID 2283517)
# In short: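 HepaRG, collagen I, ~100,000 cells/well; serum-free induction medium; 48 h exposure, duplicate, 8-pt half-log to 100 uM, 0.5% DMSO. Readout: TaqMan qRT-PCR, normalized to ACTB/GAPDH/POLR2A; bidirectional fit vs DMSO.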
# [4] = read-out: MYC, MYC (gene 4609); experiment: LTEA_HepaRG_MYC: Life Technologies and Expression Analysis (LTEA) Assay for MYC using HepaRG (AID 2283518)
# In short: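 Differentiated HepaRG cells exposed 48 h in serum-free induction medium to 8 concentrations (top 100 uM, half-log steps; 0.5% DMSO), duplicate. MYC mRNA measured by Fluidigm qRT-PCR, normalized to ACTB, GAPDH, POLR2A; bidirectional fit versus DMSO.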
# [5] = read-out: matrix metalloproteinase-3 (MMP3), MMP3 (gene 4314); experiment: LTEA_HepaRG_MMP3: Life Technologies and Expression Analysis (LTEA) Assay for matrix metalloproteinase-3 (MMP3) using HepaRG (AID 2283519)
# In short: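 Differentiated human HepaRG cells, plated 48 h on collagen I, were exposed in duplicate for 48 h in serum-free induction medium to eight half-log concentrations up to 100 uM in 0.5% DMSO. MMP3 mRNA was quantified by TaqMan qRT-PCR, normalised to ACTB, GAPDH and POLR2A.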
# [6] = read-out: Paternally Expressed 10 (PEG10), PEG10 (gene 23089); experiment: LTEA_HepaRG_PEG10: Life Technologies and Expression Analysis (LTEA) Assay for Paternally Expressed 10 (PEG10) using HepaRG (AID 2283520)
# In short: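 HepaRG, 48 h post-plating → serum-free induction medium → 48 h chemical exposure (duplicate, 8-pt, max 100 uM, half-log, 0.5% DMSO) → lysis in RLT → TaqMan qRT-PCR for PEG10, ACTB/GAPDH/POLR2A normalisation.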
# [7] = read-out: Nuclear factor NF-kappa-B p105 subunit (Homo sapiens) (UniProt P19838); experiment: LTEA_HepaRG_NFKB1: Life Technologies and Expression Analysis (LTEA) Assay for Nuclear Factor Kappa B Subunit 1 (NFKB1) using HepaRG (AID 2283521);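 further: TaqMan qRT-PCR transcript normalised to ACTB GAPDH and POLR2A housekeeping genes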
# In short: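 Differentiated human HepaRG cells in serum-free induction medium with 0.5% DMSO were exposed for 48 h to eight half-log concentrations, top 100 uM, in duplicate. NFKB1 mRNA measured by Fluidigm TaqMan qRT-PCR, normalised to ACTB, GAPDH and POLR2A; bidirectional fit versus DMSO.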
# [8] = read-out: Protein phosphatase 2A (PPP2R4), PTPA (gene 5524); experiment: LTEA_HepaRG_PPP2R4: Life Technologies and Expression Analysis (LTEA) Assay for Protein phosphatase 2A (PPP2R4) using HepaRG (AID 2283522)
# In short: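 Readout is PPP2R4 transcript level by microfluidic qRT-PCR after 48 h chemical treatment of human HepaRG liver cells. Concentrations spanned 100 uM downward in half-log steps; gain or loss of signal was fitted relative to DMSO.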
# [9] = read-out: solute carrier (SLC22A1), SLC22A1 (gene 6580); experiment: LTEA_HepaRG_SLC22A1: Life Technologies and Expression Analysis (LTEA) Assay for solute carrier (SLC22A1) using HepaRG (AID 2283524)
# In short: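 Human HepaRG cells were plated 48 h, switched to serum-free induction medium, then exposed in duplicate for 48 h to 8-point half-log series from 100 uM in 0.5% DMSO. SLC22A1 mRNA measured by qRT-PCR, normalized to ACTB/GAPDH/POLR2A, fitted bidirectionally versus DMSO.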
# [10] = read-out: Pyruvate Dehydrogenase Kinase 4 (PDK4), PDK4 (gene 5166); experiment: LTEA_HepaRG_PDK4: Life Technologies and Expression Analysis (LTEA) Assay for Pyruvate Dehydrogenase Kinase 4 (PDK4) using HepaRG (AID 2283525)
# In short: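 Differentiated human HepaRG cells, pre-cultured 48 h, were exposed in duplicate for 48 h in serum-free induction medium to eight half-log concentrations up to 100 uM in 0.5% DMSO. PDK4 mRNA was quantified by qRT-PCR, normalized to ACTB, GAPDH and POLR2A, bidirectional fitting versus DMSO.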
# [11] = read-out: NAD(P)H dehydrogenase [quinone] 1 (NQO1), NQO1 (gene 1728); experiment: LTEA_HepaRG_NQO1: Life Technologies and Expression Analysis (LTEA) Assay for NAD(P)H dehydrogenase [quinone] 1 (NQO1) using HepaRG (AID 2283526)
# In short: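 HepaRG, 48 h post-plating → serum-free induction medium → test chemical 48 h (duplicate, 100 uM top, half-log x8, 0.5% DMSO) → RNA isolation → qRT-PCR, ACTB/GAPDH/POLR2A normalization; bidirectional curve fit vs DMSO baseline.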
# [12] = read-out: Nuclear factor erythroid 2-related factor 2 (Homo sapiens) (UniProt Q16236); experiment: LTEA_HepaRG_NFE2L2: Life Technologies and Expression Analysis (LTEA) Assay for Nuclear factor erythroid 2-related factor 2 (NFE2L2) Transcription Factor using HepaRG (AID 2283527);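 on outcome: TaqMan qRT-PCR transcript level normalised to ACTB GAPDH and POLR2A housekeeping genes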
# In short: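 Differentiated human HepaRG cells in serum-free induction medium were exposed for 48 h to eight concentrations (top 100 uM, half-log dilutions, 0.5% DMSO), in duplicate. NFE2L2 mRNA was quantified by TaqMan qRT-PCR, normalized to ACTB, GAPDH and POLR2A, with bidirectional fitting versus DMSO.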
# [13] = read-out: succinate dehydrogenase complex iron sulfur subunit B (SDHB), SDHB (gene 6390); experiment: LTEA_HepaRG_SDHB: Life Technologies and Expression Analysis (LTEA) Assay for succinate dehydrogenase complex iron sulfur subunit B (SDHB) using HepaRG (AID 2283528)
# In short: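 HepaRG cells (~100,000/well, plated 48 h) exposed in duplicate for 48 h in serum-free induction medium to 8-point half-log series from 100 uM in 0.5% DMSO; mRNA by qRT-PCR normalised to ACTB, GAPDH, POLR2A; bidirectional fit versus DMSO.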
# [14] = read-out: Signal transducer and activator of transcription 3 (Homo sapiens) (UniProt P40763); experiment: LTEA_HepaRG_STAT3: Life Technologies and Expression Analysis (LTEA) Assay for Signal transducer and activator of transcription (STAT3) using HepaRG (AID 2283529)
# In short: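 Differentiated human HepaRG cells in serum-free induction medium were exposed in duplicate for 48 h to eight half-log concentrations up to 100 uM in 0.5% DMSO. STAT3 mRNA was quantified by TaqMan qRT-PCR, normalized to ACTB, GAPDH and POLR2A, and fitted bidirectionally against DMSO.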
# [15] = read-out: solute carrier (SLCO1B1), SLCO1B1 (gene 10599); experiment: LTEA_HepaRG_SLCO1B1: Life Technologies and Expression Analysis (LTEA) Assay for solute carrier (SLCO1B1) using HepaRG (AID 2283530)
# In short: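 Differentiated human HepaRG cells were exposed for 48 h in serum-free induction medium to eight half-log concentrations, top 100 uM, in 0.5% DMSO. SLCO1B1 mRNA was measured by qRT-PCR, normalized to ACTB, GAPDH and POLR2A, and fitted bidirectionally against DMSO.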
# [16] = read-out: sulfotransferase 2A1 (SULT2A1), SULT2A1 (gene 6822); experiment: LTEA_HepaRG_SULT2A1: Life Technologies and Expression Analysis (LTEA) Assay for sulfotransferase 2A1 (SULT2A1) using HepaRG (AID 2283531)
# In short: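 HepaRG human liver cells, 48 h exposure in serum-free induction medium to 8 half-log concentrations topping at 100 µM (0.5% DMSO), duplicate wells. SULT2A1 mRNA measured by TaqMan qRT-PCR, normalized to ACTB/GAPDH/POLR2A; bidirectional fit against DMSO.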
# [17] = read-out: Transforming Growth Factor (TGFA), TGFA (gene 7039); experiment: LTEA_HepaRG_TGFA: Life Technologies and Expression Analysis (LTEA) Assay for Transforming Growth Factor (TGFA) using HepaRG (AID 2283532)
# In short: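 Differentiated human HepaRG cells, plated 48 h then switched to serum-free induction medium, were exposed in duplicate for 48 h to 8-point half-log series from 100 uM in 0.5% DMSO. TGFA mRNA measured by qRT-PCR, normalized to ACTB/GAPDH/POLR2A, bidirectional fit versus DMSO.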
# [18] = read-out: Transforming Growth Factor (TGFB1), TGFB1 (gene 7040); experiment: LTEA_HepaRG_TGFB1: Life Technologies and Expression Analysis (LTEA) Assay for Transforming Growth Factor (TGFB1) Transporter using HepaRG (AID 2283533)
# In short: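 Differentiated HepaRG cells exposed 48 hr in serum-free induction medium to eight half-log concentrations up to 100 uM (0.5% DMSO), duplicate; TGFB1 mRNA by TaqMan qRT-PCR normalised to ACTB, GAPDH, POLR2A; bidirectional fit against DMSO.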
# [19] = read-out: TIMP1, TIMP1 (gene 7076); experiment: LTEA_HepaRG_TIMP1: Life Technologies and Expression Analysis (LTEA) Assay for TIMP1 using HepaRG (AID 2283534);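 further: TaqMan qRT-PCR signal normalized to ACTB GAPDH and POLR2A housekeeping genes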
# In short: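 Differentiated HepaRG cells exposed 48 h in serum-free induction medium, duplicates, eight half-log concentrations from 100 uM in 0.5% DMSO. TIMP1 mRNA by qRT-PCR normalized to ACTB, GAPDH, POLR2A; bidirectional fitting against DMSO.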
# [20] = read-out: Phosphatase and tensin (PTEN), PTEN (gene 5728); experiment: LTEA_HepaRG_PTEN: Life Technologies and Expression Analysis (LTEA) Assay for Phosphatase and tensin (PTEN) using HepaRG (AID 2283523)
# In short: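 Differentiated human HepaRG cells, plated 48 h then switched to serum-free induction medium, were exposed in duplicate for 48 h to eight half-log concentrations up to 100 uM in 0.5% DMSO. PTEN mRNA measured by TaqMan qRT-PCR, normalized to ACTB/GAPDH/POLR2A, bidirectional fit versus DMSO.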
# Signal transducer and activator of transcription 3 (Homo sapiens), sequence (P40763 whole entry, looked up): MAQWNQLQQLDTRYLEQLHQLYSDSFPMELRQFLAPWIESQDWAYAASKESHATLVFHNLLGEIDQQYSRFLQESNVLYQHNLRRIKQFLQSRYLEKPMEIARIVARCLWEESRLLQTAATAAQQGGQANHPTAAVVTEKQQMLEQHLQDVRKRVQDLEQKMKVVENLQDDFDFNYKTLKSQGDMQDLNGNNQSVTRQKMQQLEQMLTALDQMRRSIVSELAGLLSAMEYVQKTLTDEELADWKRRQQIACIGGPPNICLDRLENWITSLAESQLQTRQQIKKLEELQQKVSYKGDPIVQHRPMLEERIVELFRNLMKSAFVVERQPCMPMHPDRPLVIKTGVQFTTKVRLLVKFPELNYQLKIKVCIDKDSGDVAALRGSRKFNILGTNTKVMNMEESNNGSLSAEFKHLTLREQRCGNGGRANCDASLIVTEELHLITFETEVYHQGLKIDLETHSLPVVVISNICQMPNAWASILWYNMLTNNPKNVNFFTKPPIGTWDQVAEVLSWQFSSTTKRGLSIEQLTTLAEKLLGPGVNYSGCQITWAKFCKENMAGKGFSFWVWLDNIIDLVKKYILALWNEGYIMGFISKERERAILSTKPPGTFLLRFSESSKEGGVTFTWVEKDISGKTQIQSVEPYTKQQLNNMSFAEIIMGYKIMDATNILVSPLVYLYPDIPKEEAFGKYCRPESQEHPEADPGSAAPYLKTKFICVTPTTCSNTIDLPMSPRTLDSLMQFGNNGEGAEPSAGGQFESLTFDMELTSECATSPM
# Nuclear factor erythroid 2-related factor 2 (Homo sapiens), sequence (Q16236 whole entry, looked up): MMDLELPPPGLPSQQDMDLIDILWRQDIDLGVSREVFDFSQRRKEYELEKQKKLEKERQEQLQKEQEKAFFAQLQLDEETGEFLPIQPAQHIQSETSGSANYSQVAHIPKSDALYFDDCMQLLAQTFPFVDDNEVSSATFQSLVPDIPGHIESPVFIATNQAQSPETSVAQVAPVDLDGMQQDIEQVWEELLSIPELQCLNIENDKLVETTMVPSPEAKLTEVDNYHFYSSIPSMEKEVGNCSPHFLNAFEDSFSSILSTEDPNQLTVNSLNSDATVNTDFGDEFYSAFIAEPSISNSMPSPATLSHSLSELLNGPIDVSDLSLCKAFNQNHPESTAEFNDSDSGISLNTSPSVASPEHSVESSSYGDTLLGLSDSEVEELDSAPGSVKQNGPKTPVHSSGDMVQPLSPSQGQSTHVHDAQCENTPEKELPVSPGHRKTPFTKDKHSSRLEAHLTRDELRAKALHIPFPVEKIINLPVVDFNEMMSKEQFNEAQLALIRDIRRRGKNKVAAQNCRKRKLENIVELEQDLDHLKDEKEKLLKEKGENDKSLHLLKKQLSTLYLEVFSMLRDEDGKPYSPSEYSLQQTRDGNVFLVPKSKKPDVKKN
# Nuclear factor NF-kappa-B p105 subunit (Homo sapiens), sequence (P19838 whole entry, looked up): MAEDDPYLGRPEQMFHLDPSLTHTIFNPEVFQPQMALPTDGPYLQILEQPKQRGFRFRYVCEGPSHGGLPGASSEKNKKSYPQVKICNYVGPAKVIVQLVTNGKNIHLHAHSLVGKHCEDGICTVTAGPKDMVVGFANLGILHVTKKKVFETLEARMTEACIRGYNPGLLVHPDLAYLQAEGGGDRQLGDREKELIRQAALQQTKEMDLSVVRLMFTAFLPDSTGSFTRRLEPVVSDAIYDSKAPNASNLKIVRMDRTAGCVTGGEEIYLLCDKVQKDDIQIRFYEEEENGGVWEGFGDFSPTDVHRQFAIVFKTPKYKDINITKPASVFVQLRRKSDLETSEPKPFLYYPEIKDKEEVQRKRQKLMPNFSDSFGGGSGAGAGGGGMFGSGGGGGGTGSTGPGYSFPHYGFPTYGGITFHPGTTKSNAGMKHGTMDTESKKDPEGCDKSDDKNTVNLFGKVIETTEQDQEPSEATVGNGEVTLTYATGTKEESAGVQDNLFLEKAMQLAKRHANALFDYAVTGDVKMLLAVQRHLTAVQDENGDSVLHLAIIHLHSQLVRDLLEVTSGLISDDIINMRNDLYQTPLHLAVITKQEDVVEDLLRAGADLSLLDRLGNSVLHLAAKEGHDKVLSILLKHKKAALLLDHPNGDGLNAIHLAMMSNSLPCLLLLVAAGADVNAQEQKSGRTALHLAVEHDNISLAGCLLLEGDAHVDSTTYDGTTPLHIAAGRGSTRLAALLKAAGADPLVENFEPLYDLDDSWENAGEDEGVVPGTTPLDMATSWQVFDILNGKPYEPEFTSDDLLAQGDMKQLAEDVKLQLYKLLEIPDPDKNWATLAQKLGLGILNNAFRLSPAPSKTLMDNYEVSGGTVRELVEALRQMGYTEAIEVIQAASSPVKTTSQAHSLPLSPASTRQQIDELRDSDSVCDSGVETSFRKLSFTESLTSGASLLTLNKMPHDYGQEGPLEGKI
structure (smiles),measurement,setting,value
Cc1c2ccccc2c(C)c2c1ccc1ccccc12,AC50,[1],82.5 µM (active)
same,AC50,[2],66 µM (active)
same,AC50,[3],79.5 µM (active)
same,AC50,[4],63.7 µM (active)
same,AC50,[5],11.8 µM (active)
same,AC50,[6],28.5 µM (active)
same,outcome,[7],inactive
same,outcome,[8],inactive
same,AC50,[9],41.2 µM (active)
same,AC50,[10],56.6 µM (active)
same,outcome,[11],inactive
same,AC50,[12],90.5 µM (active)
same,outcome,[13],inactive
same,outcome,[14],inactive
same,AC50,[15],59.5 µM (active)
same,AC50,[16],71.1 µM (active)
same,AC50,[17],63.3 µM (active)
same,AC50,[18],35 µM (active)
same,outcome,[19],inactive
CCCCCCCCCCCCO,outcome,[1],inactive
same,outcome,[2],inactive
same,outcome,[3],inactive
same,outcome,[4],inactive
same,outcome,[5],inactive
same,outcome,[6],inactive
same,outcome,[8],inactive
same,outcome,[20],inactive
same,outcome,[9],inactive
same,outcome,[10],inactive
same,outcome,[11],inactive
same,outcome,[12],inactive
same,outcome,[13],inactive
same,outcome,[14],inactive
same,outcome,[15],inactive
same,outcome,[17],inactive
same,outcome,[18],inactive
same,outcome,[19],inactive
